Seven compounds from PubChem BioAssay (NCI) can be followed below.

The panel holds about 83,000 compounds, 20% with a hit somewhere; the sample as a whole holds those more often.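 Note: values are percent growth. 100 is the growth of untreated cells, values between 100 and 0 indicate rising inhibition; between -100 and 0 indicates cell death.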 A number with no mark means an inactive call. Activity calls are given as the source filed them. Rule for the calls: active = growth percent below 10; inactive = the rest.

Among the test systems are DU-145 prostate; K-562 leukemia; MALME-3M melanoma; MDA-MB-231 breast; RXF 393 renal; SF-268 CNS; SF-295 CNS; SF-539 CNS; UACC-257 melanoma; HCT-15 colon; HT29 colon; SNB-75 CNS; SNB-19 CNS; U251 CNS; PC-3 prostate; SK-MEL-5 melanoma; UACC-62 melanoma; LOX IMVI melanoma; SK-MEL-28 melanoma; M14 melanoma.
Experiment in all cases: NCI-60 one-dose screen, 48 h (100 = growth as untreated, 0 = no growth, -100 = all killed)
Details in all cases: 10 µM unless noted

As to `Cc1c(C(=O)NCCCc2ccccc2)sc2ncc(-c3ccc(Br)cc3)n12`, the growth in the experiment with DU-145 prostate was 104%; in the experiment on K-562 leukemia, 101%; in the experiment on MALME-3M melanoma, 101%; with MDA-MB-231 breast, 99.4%; in the experiment on RXF 393 renal it was 109%; with SF-268 CNS, 98.9%. Further, the growth was 112% in the experiment on SF-295 CNS; 103% in the experiment on SF-539 CNS; 109% in the experiment with UACC-257 melanoma; 104% in the experiment on HCT-15 colon; 120% in the experiment with HT29 colon; 98.4% in the experiment with SNB-75 CNS. Also, the growth is 101% in the experiment on SNB-19 CNS; 100% with U251 CNS; 102% in the experiment on PC-3 prostate; 101% in the experiment on SK-MEL-5 melanoma; 95.7% in the experiment with UACC-62 melanoma; 99.1% with LOX IMVI melanoma.
Take `O=[N+]([O-])c1ccc(Oc2nc(Nc3ccc(O[C@H]4CO[C@H]5[C@@H]4OC[C@@H]5O)c(Cl)c3)ncc2F)c(Cl)c1`: the growth with DU-145 prostate is 27.3%; in the experiment on K-562 leukemia, 22.2%; in the experiment on MALME-3M melanoma, 18.6%; with MDA-MB-231 breast, 26.8%; in the experiment with RXF 393 renal, 13.6%; in the experiment with SF-268 CNS, 31.6%. Moreover, the growth was 26.4% with SF-295 CNS; 19.5% in the experiment on SF-539 CNS; 43.9% in the experiment on UACC-257 melanoma; 26.2% with HCT-15 colon; 24.8% in the experiment on HT29 colon; -2.13% (active) in the experiment on SNB-75 CNS. For the same compound, the growth in the experiment on SNB-19 CNS was 56.6%; in the experiment with U251 CNS, 23.6%; in the experiment with PC-3 prostate, 34%; in the experiment on SK-MEL-5 melanoma it was -90.9% (active); with UACC-62 melanoma, -8.64% (active); in the experiment with LOX IMVI melanoma, 16.7%.
As to `Cc1ccc(-c2nc(N3CCN(C(=O)Nc4ccc(Cl)c(C(F)(F)F)c4)CC3)c3ccccc3n2)cc1`, the growth with DU-145 prostate was 86.6%; in the experiment on K-562 leukemia, 44.9%; in the experiment with MALME-3M melanoma it was 105%; in the experiment on MDA-MB-231 breast, 61.3%; with RXF 393 renal it was 68%; in the experiment with SF-268 CNS, 58.1%. Moreover, the growth with SF-295 CNS is 78.2%; with SF-539 CNS, 87%; with UACC-257 melanoma, 90.1%; in the experiment on HCT-15 colon it was 70.3%; in the experiment on HT29 colon, 75.2%; in the experiment with SNB-75 CNS it was 66.2%. In addition, the growth in the experiment on SNB-19 CNS is 86%; with U251 CNS it was 79.6%; in the experiment on PC-3 prostate, 49.6%; with SK-MEL-5 melanoma it was 84.3%; in the experiment with UACC-62 melanoma, 70%; in the experiment on LOX IMVI melanoma, 65.4%. In the experiment on SK-MEL-28 melanoma, the growth is 89.2%.
On to `Cc1ccc(C(=O)NN2C(=O)CSC2c2ccc(Cl)cc2)cn1` (centres undefined), for which the growth was 125% in the experiment on DU-145 prostate; 89.8% with K-562 leukemia; 140% in the experiment with MALME-3M melanoma; 88.8% in the experiment on MDA-MB-231 breast; 95.2% with RXF 393 renal; 101% in the experiment on SF-268 CNS. Also, the growth was 66.9% in the experiment with SF-295 CNS; 101% in the experiment with SF-539 CNS; 110% with UACC-257 melanoma; 90.1% with HCT-15 colon; 105% in the experiment on HT29 colon; 95.8% in the experiment on SNB-75 CNS. In addition, the growth in the experiment on SNB-19 CNS is 85.6%; with U251 CNS, 93.3%; in the experiment with PC-3 prostate, 87.5%; in the experiment on SK-MEL-5 melanoma it was 99.2%; with UACC-62 melanoma it was 93.5%; with SK-MEL-28 melanoma, 90.8%.
On to `CCc1ccccc1-n1c(N)c(C#N)c(-c2ccc(Cl)cc2)c(C#N)c1=O`, for which the growth was 110% in the experiment on DU-145 prostate; 114% in the experiment on K-562 leukemia; 173% in the experiment with MALME-3M melanoma; 94.8% with MDA-MB-231 breast; 113% with RXF 393 renal; 104% with SF-268 CNS. The growth was 99.3% with SF-295 CNS; 103% in the experiment on SF-539 CNS; 125% with UACC-257 melanoma; 104% with M14 melanoma; 108% in the experiment with HCT-15 colon; 90.5% with SNB-75 CNS. Moreover, the growth is 111% in the experiment with SNB-19 CNS; 119% in the experiment with U251 CNS; 80.6% in the experiment on PC-3 prostate; 98.6% in the experiment on UACC-62 melanoma; 100% in the experiment with LOX IMVI melanoma; 113% in the experiment on SK-MEL-28 melanoma.
`OC(COc1ccccc1Cl)CN1CCN(c2cccc(Cl)c2)CC1` (centres undefined): the growth with DU-145 prostate is 114%; with K-562 leukemia, 108%; in the experiment with MALME-3M melanoma, 107%; with MDA-MB-231 breast it was 89.3%; with RXF 393 renal, 118%; with SF-268 CNS, 105%. Also, the growth in the experiment with SF-295 CNS was 105%; in the experiment with SF-539 CNS, 101%; in the experiment on UACC-257 melanoma, 93.4%; with HCT-15 colon, 97.2%; in the experiment with HT29 colon it was 99.2%; with SNB-75 CNS, 104%. In addition, the growth was 97.6% in the experiment on SNB-19 CNS; 97.6% in the experiment with U251 CNS; 84.4% with PC-3 prostate; 102% with SK-MEL-5 melanoma; 98.5% in the experiment with UACC-62 melanoma; 91.6% in the experiment on LOX IMVI melanoma. Moreover, the growth in the experiment with SK-MEL-28 melanoma was 107%.
Consider `COc1ccc(/C=C(\C#N)n2nnc3c(F)cccc32)cc1`, for which the growth with DU-145 prostate is 2.45% (active); in the experiment with K-562 leukemia it was 12.1%; in the experiment with MALME-3M melanoma it was 36.8%; in the experiment on MDA-MB-231 breast, 21%; in the experiment with RXF 393 renal it was -21.3% (active); in the experiment with SF-268 CNS, 39.7%. In addition, the growth with SF-295 CNS was 5.51% (active); with SF-539 CNS it was -27.4% (active); in the experiment on UACC-257 melanoma it was 62.6%; in the experiment on HCT-15 colon, 13.8%; in the experiment on HT29 colon it was 13.4%; with SNB-75 CNS it was -58.8% (active). Further, the growth is 30.7% in the experiment on SNB-19 CNS; 23.7% in the experiment with U251 CNS; 29.8% in the experiment with PC-3 prostate; 32.3% in the experiment with SK-MEL-5 melanoma; 29.5% with UACC-62 melanoma; 19.8% in the experiment with LOX IMVI melanoma. For the same compound, the growth with SK-MEL-28 melanoma was 36.4%.
